Source: PubChem BioAssay (NCI)
This is part of a sample that, as a whole, favours compounds with a hit. Of some 83,000 tested, about 20% had one in any assay.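 48-hour exposure, single concentration, 96-well plates; percent growth endpoint where 0 means no net growth. Active: below 10.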 Active and inactive are the calls of the source.

How the values were obtained:
Test in all cases: NCI-60 one-dose screen, 48 h (100 = growth as untreated, 0 = no growth, -100 = all killed)
Details in all cases: 10 µM unless noted
[1] = tested on: T-47D breast
[2] = tested on: BT-549 breast
[3] = tested on: MDA-MB-435 melanoma
[4] = tested on: SW-620 colon
[5] = tested on: MCF7 breast
[6] = tested on: HCT-116 colon
[7] = tested on: HCC-2998 colon
[8] = tested on: KM12 colon

Measured: growth

COc1cc(C2C3=C(COC3=O)N(CCO)c3cc4c(cc32)OCCO4)cc(OC)c1OC (stereo not drawn)
active: [2] -4.33% | [3] -32.8% | [6] 0.547% | [7] -0.511% | [8] -28.6%
inactive: [1] 67.2% | [4] 11.9% | [5] 11.2%

Cc1cc(N2CCN(C)CC2)nc(NCc2cc(Nc3ccnc4cc(Cl)ccc34)ccc2F)n1
active: [1] -56.1% | [3] -43.6% | [4] -18.6% | [5] -9.33% | [6] -45.3% | [7] -12.7%
inactive: [2] 30.4% | [8] 12.7%

C/C(=C(/c1ccc(Cl)cc1)c1ccc(OCCCN(C)C)cc1)c1ccc(Cl)cc1
inactive: [1] 69.1% | [2] 111% | [3] 92.6% | [4] 64% | [5] 34.3% | [6] 52.4% | [7] 101% | [8] 79.9%

CC(C)CCSc1nc(Nc2ccccc2)c(C#N)c(-c2ccccc2)n1
inactive: [1] 58.3% | [2] 62.1% | [3] 94% | [4] 56.9% | [5] 45.6% | [6] 27.5% | [7] 46.3% | [8] 89.9%

C/C(=N\O)C(=O)NCCCCCC(=O)Nc1ccccc1
inactive: [1] 86.5% | [2] 88.6% | [3] 101% | [4] 104% | [5] 95.1% | [6] 100% | [7] 101% | [8] 103%

CC[C@H](Nc1nc(N)nc(C)c1C#N)c1nc2cccc(NCCCCCC(=O)NO)c2c(=O)n1-c1ccccc1
active: [1] 1.28%
inactive: [2] 39.4% | [3] 64.1% | [4] 68.3% | [5] 31.5% | [6] 71.3% | [7] 87% | [8] 80.3%

CN1CCN(CCOc2ccc(-c3cnc4c(-c5ccc(C(F)(F)F)cc5)cnn4c3)cc2)CC1
active: [4] -63.1% | [6] -55.3% | [8] -28.1%
inactive: [1] 27.1% | [2] 47.8% | [3] 11.8% | [5] 10.3% | [7] 33.1%

CC(C)[C@@]12C[C@@H](OC(=O)COC(=O)c3ccccc3)[C@@](C)(O1)[C@@H]1CC[C@@H](C)[C@H]1[C@@H]2OC(=O)/C=C/c1ccccc1
inactive: [1] 60.1% | [2] 22.9% | [3] 99.8% | [4] 100% | [5] 81.9% | [6] 83.6% | [7] 97.2% | [8] 94.9%

O=C1Nc2ccc(F)cc2/C1=N/c1nnc(Sc2ccccc2)s1
inactive: [1] 61.5% | [2] 105% | [3] 99.7% | [4] 91.9% | [5] 22.2% | [6] 99.3% | [7] 104% | [8] 88%

C=CCCC(=O)N1C=CC(=O)[C@H](O)[C@@H]1/C=C/c1ccccc1
inactive: [1] 39.7% [100 µM] | [2] 59.6% [100 µM] | [3] 59.6% [100 µM] | [4] 40.6% [100 µM] | [5] 19.3% [100 µM] | [6] 18.5% [100 µM] | [7] 42.5% [100 µM] | [8] 33.3% [100 µM]

Cc1ccc(-c2csc(NC(=O)N3CCN(c4cc5c(cc4F)c(=O)c(C(=O)O)cn5C4CC4)CC3)n2)cc1
inactive: [1] 11.5% | [3] 17.6% | [4] 27.2% | [6] 11.4% | [7] 32.9% | [8] 11.4%
active: [2] 3.9% | [5] 6.05%

Cn1cc(-c2nonc2-c2c[nH]c3ccccc23)c2ccccc21
inactive: [1] 25.9% | [2] 18.7% | [4] 22.4% | [5] 14.3% | [7] 11.1%
active: [3] -45.3% | [6] 5.44% | [8] 7.64%

CC1(C)CCC(S(=O)(=O)c2ccc3c(c2)/C(=N\O)c2cc(S(=O)(=O)N4CCN(c5ccc(F)cc5O)CC4)ccc2-3)CC1
active: [1] -90.6% | [2] -86.7% | [3] -92.3% | [4] -81.5% | [5] -67.9% | [6] -96.6% | [7] -92.1% | [8] -90.3%

COC(=O)c1c2c(c(C)[n+]([O-])c1C)C(=O)C=CC2=O
active: [1] -12.6% | [2] -90.3% | [3] -61.4% | [4] -19.5% | [5] -59.4% | [6] -14% | [7] -61.3% | [8] 4.57%

O=C(NCc1ccc2c(c1)OCO2)NCC1CCCC(CNC(=O)NCc2ccc3c(c2)OCO3)C1 (stereo not drawn)
inactive: [1] 86.7% | [2] 96.3% | [3] 95.9% | [4] 98% | [5] 101% | [6] 101% | [7] 102% | [8] 105%

COc1ccc(C2=Nc3c/c(=C\c4c(O)[nH]c5cc(Cl)ccc45)ccc3=N2)cc1
active: [3] 3.01%
inactive: [1] 71.7% | [2] 77.5% | [4] 57.9% | [5] 36.2% | [6] 70.7% | [7] 73.6% | [8] 49.5%

Cc1nn(-c2ccccc2)c(N2CCCCC2)c1/C=N/NC(=O)Cn1c(=O)sc2ccccc21
inactive: [1] 60.3% | [2] 79.9% | [3] 87.9% | [4] 81% | [5] 67.3% | [6] 77.1% | [7] 68.4% | [8] 54%

C(/C=C/c1ccccc1)=Nc1ccc(CCc2ccc(N=C/C=C/c3ccccc3)cc2)cc1
inactive: [1] 97.5% | [2] 91.9% | [3] 115% | [4] 51.6% | [5] 69.2% | [6] 54.1% | [7] 108% | [8] 106%

O=C(CCC(=O)c1nc2ncccc2[nH]1)NN1C(=O)CSC1c1ccc(Cl)cc1 (stereo not drawn)
inactive: [1] 90.7% | [2] 120% | [3] 99.7% | [4] 81.4% | [5] 87% | [6] 86% | [7] 112% | [8] 94.7%

OC(c1ccccc1)(c1ccccc1)c1ccccc1-c1ccccc1
inactive: [1] 69.8% | [2] 104% | [3] 108% | [4] 82.4% | [5] 83.5% | [6] 72.1% | [7] 88.5% | [8] 93.6%

C=C(CN1CC=CCC1)[C@@H]1CC[C@]2(CO)CC[C@]3(C)[C@H](CC[C@@H]4[C@@]5(C)CC[C@H](O)C(C)(C)[C@@H]5CC[C@]43C)[C@@H]12
inactive: [1] 87.6% | [2] 105% | [3] 105% | [4] 106% | [5] 88.7% | [6] 94.4% | [7] 116% | [8] 107%

S=c1ssnc1-c1cccs1
inactive: [1] 92.6% | [2] 116% | [3] 83.9% | [4] 83.7% | [5] 91.6% | [6] 89.4% | [7] 98.4% | [8] 92.1%

COc1cc2nc(Nc3cccc(F)c3)nc(Nc3cc(C)[nH]n3)c2cc1OC
active: [1] -45.8% [20 µM] | [2] -83.8% [20 µM] | [3] -88.7% [20 µM] | [4] -58.9% [20 µM] | [5] -66% [20 µM] | [6] -68.2% [20 µM] | [7] -88.3% [20 µM] | [8] -69.2% [20 µM]

C=CC(=O)N1CCN(c2ccc3cccc(NC(=O)c4cnc(C)cn4)c3n2)CC1
inactive: [1] 28.2% | [2] 34.3% | [3] 33.1% | [4] 48.7% | [5] 48.2% | [6] 27.4% | [7] 72.4% | [8] 23%

N#Cc1c(Nc2ccc(F)cc2)n[nH]c1-c1cccs1
inactive: [1] 86% | [2] 98.3% | [3] 99.5% | [4] 101% | [5] 80.9% | [6] 100% | [7] 98.6% | [8] 98.1%

COc1ccccc1NC(=O)c1ccc(/C=C/C(=O)c2nccn2C)cc1
active: [1] -15.8% | [2] -63.5% | [3] -75.7% | [4] -77.7% | [5] -45.6% | [6] -84.9% | [7] -85.9% | [8] -73.9%

Cc1cccc(N2CCN(C(=S)c3ccc4c(c3)OCO4)CC2)c1
active: [3] -20.9% | [4] 8.2%
inactive: [1] 32.9% | [2] 32.9% | [5] 12.5% | [6] 13.6% | [7] 13.2% | [8] 21.5%

CN(CCC#N)c1ccc(/C=C2\NC(=O)NC2=O)cc1
inactive: [1] 112% | [2] 51.4% | [3] 93.1% | [4] 99.8% | [5] 102% | [6] 91.2% | [7] 96.7% | [8] 101%

Cc1ccc(/C=C2\CN(C(=O)C(Cl)Cl)C/C(=C\c3ccc(C)cc3)C2=O)cc1
active: [1] -29% | [2] -15.3% | [3] -75.1% | [4] -66.6% | [5] -32.1% | [6] -84.6% | [7] -89.6% | [8] -65.8%

CC1(C)CC[C@]2(C(=O)O)CC[C@]3(C)C(=CC[C@@H]4[C@@]5(C)C[C@@H](Cc6cn([C@@H]7O[C@H](CO)[C@@H](O)[C@H](O)[C@H]7O)nn6)[C@H](O)C(C)(C)[C@@H]5CC[C@]43C)[C@@H]2C1
inactive: [1] 94.2% | [2] 101% | [3] 104% | [4] 102% | [5] 91.4% | [6] 96.4% | [7] 104% | [8] 104%

CN1C(=O)/C(=C/c2ccc(C(=O)Nc3ncc(Cc4ccc(F)cc4)s3)cc2)SC1=S
inactive: [1] 34.5% | [2] 54.9% | [4] 28.8% | [5] 46.8% | [6] 32.6% | [7] 41.1% | [8] 15.6%
active: [3] -36.3%
